The values below come from PubChem BioAssay (NCATS).

Active and inactive are the calls of the source. Calls follow the shape of the dose curve; as a rule, active = well fitted curve in the direction sought with a large enough effect; inconclusive = small, poorly fitted or top-dose-only effect, or another doubt; inactive = no such curve, though single readings can be large; an effect the other way counts as inactive or inconclusive.

The first experiment can be described thus: Cellular Toxicity (caspase-3) HUV-EC-C (AID 656).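 Also: cells exposed to compound for 16 h.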 As to conditions: HUV-EC-C cells, caspase-3 activation (apoptosis), vehicle = 0, 100 µM tamoxifen = 100%; series mostly up to 92.2 µM. A digest of the protocol:
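Concentration-dependent caspase 3/7 induction was assessed in HUV-EC-C cells exposed for 16 hours. Data scaled between DMSO and tamoxifen (100 uM) controls.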
As for `Oc1cccc(Cl)c1Cl`, the call was inactive.

Consider `CCC/C=N/O`, for which the molecule was classed as inactive.

As to `Nc1cccc2ccccc12`, the molecule was classed as inactive.

For the molecule `Cc1cnc[nH]1`, the outcome was inactive.

In the case of `CN(C)N=O`, the call was inactive.

As for `COc1c(C(C)(C)C)cc([N+](=O)[O-])c(C)c1[N+](=O)[O-]`, the molecule was classed as inactive.

For `C=C(Cl)CCl`, the outcome was inactive.

As to `ClCCOCOCCCl`, the outcome was inactive.

Turning to `CC12CC1(C)C(=O)N(c1cc(Cl)cc(Cl)c1)C2=O` (stereo unspecified), the call was inactive.

Turning to `CC(C)(Cl)[N+](=O)[O-]`, the result was inactive.

`Cl/C=C/Cl`: the call was inactive.

`CCCCOCC1CO1` (stereo unspecified): the molecule was classed as inactive.

`O=C(O)c1cccc(Cl)c1`: the outcome was inactive.

On to `C1CC2OC2CC1C1CO1` (stereo unspecified), for which the molecule was classed as inactive.

Turning to `Brc1cccc(-c2ccccc2)c1`, the outcome was inactive.

On to `Oc1c(Cl)cccc1Cl`, for which the result was inactive.

Take `ClCCOCCCl`: the result was inactive.

In the case of `CCNCC`, the outcome was inactive.

With `CC(C)C#N`, the outcome was inactive.

Regarding `Cl/C=C\Cl`, the molecule was classed as inactive.

Take `c1ccc2c(c1)CCNC2`: the result was inactive.

Consider `CCBr`, for which the molecule was called inactive.

Regarding `O=[N+]([O-])c1ccc(Cl)c(Cl)c1Cl`, the molecule was called inactive.

In the case of `N#CCCC#N`, the call was inactive.

With `Cc1ccccc1[N+](=O)[O-]`, the outcome was inactive.

For the molecule `OCCBr`, the outcome was inactive.

Consider `C=CC(=O)OCCN(C)C`, for which the molecule was called inactive.

Turning to `CC(C)(C)C(O)(CCc1ccc(Cl)cc1)Cn1cncn1` (stereo unspecified), the result was inactive.

As for `N#CCCCCC#N`, the call was inactive.

Consider `CN=C=O`, for which the outcome was inactive.

Turning to `c1ccc(C2CO2)cc1` (stereo unspecified), the molecule was called inactive.

Turning to `CCCCCC[N+](=O)[O-]`, the molecule was called inactive.

Take `OCC(Cl)CCl` (stereo unspecified): the molecule was classed as inactive.

For the molecule `COc1ccc(C=O)cc1`, the molecule was called inactive.

For the molecule `Nc1ccc(Cl)c(Cl)c1`, the call was inactive.

For `CC(=O)[O-].CC(=O)[O-].CC(=O)[O-].[Cr+3]`, the result was inactive.

`CC(=O)CCC(C)=O`: the outcome was inactive.

For the molecule `C=CC(=O)OCC(CC)CCCC` (stereo unspecified), the outcome was inactive.

As to `CC(C#N)CCC#N` (stereo unspecified), the molecule was classed as inactive.

A further experiment in a line: Cellular Toxicity (caspase-3) SHSY5Y (AID 657).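 Also: cells exposed to compound for 16 hours at 37 °C.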 The following applies: SH-SY5Y caspase-3 activation, DMSO zero, 10 µM staurosporine = 100%; series mostly up to 91.7 µM. A digest of the protocol:
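Readout: caspase-cleaved peptide-aminoluciferin substrate driving luciferase light in SH-SY5Y neuroblastoma cells after 16 h treatment. Response normalized to DMSO and 10 uM staurosporine controls.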
`Oc1cccc(Cl)c1Cl`: the call was inactive.

Turning to `CCC/C=N/O`, the molecule was called inactive.

In the case of `Nc1cccc2ccccc12`, the call was inactive.

As to `Cc1cnc[nH]1`, the call was inactive.

Regarding `CN(C)N=O`, the outcome was inactive.

In the case of `COc1c(C(C)(C)C)cc([N+](=O)[O-])c(C)c1[N+](=O)[O-]`, the call was inactive.

As for `C=C(Cl)CCl`, the call was inactive.

With `CC12CC1(C)C(=O)N(c1cc(Cl)cc(Cl)c1)C2=O` (stereo unspecified), the molecule was classed as inactive.

As for `CC(C)(Cl)[N+](=O)[O-]`, the molecule was classed as inactive.

For `Cl/C=C/Cl`, the result was inactive.

With `CCCCOCC1CO1` (stereo unspecified), the molecule was called inactive.

For `O=C(O)c1cccc(Cl)c1`, the outcome was inactive.

As to `C1CC2OC2CC1C1CO1` (stereo unspecified), the molecule was called inactive.

`Brc1cccc(-c2ccccc2)c1`: the call was inactive.

`CCNCC`: the result was inactive.

Take `CC(C)C#N`: the outcome was inactive.

For the molecule `c1ccc2c(c1)CCNC2`, the result was inactive.

With `CCBr`, the outcome was inactive.

Take `O=[N+]([O-])c1ccc(Cl)c(Cl)c1Cl`: the molecule was classed as inactive.

With `N#CCCC#N`, the molecule was called inactive.

Consider `Cc1ccccc1[N+](=O)[O-]`, for which the molecule was called inactive.

For `OCCBr`, the outcome was inactive.

Regarding `CC(C)(C)C(O)(CCc1ccc(Cl)cc1)Cn1cncn1` (stereo unspecified), the call was inactive.

Regarding `N#CCCCCC#N`, the call was inactive.

For the molecule `c1ccc(C2CO2)cc1` (stereo unspecified), the outcome was inactive.

Regarding `CCCCCC[N+](=O)[O-]`, the outcome was inactive.

As for `COc1ccc(C=O)cc1`, the call was inactive.

Regarding `Nc1ccc(Cl)c(Cl)c1`, the molecule was classed as inactive.

As for `CC(=O)[O-].CC(=O)[O-].CC(=O)[O-].[Cr+3]`, the molecule was classed as inactive.

Take `CC(=O)CCC(C)=O`: the molecule was classed as inactive.

Turning to `C=CC(=O)OCC(CC)CCCC` (stereo unspecified), the molecule was called inactive.

Turning to `CC(C#N)CCC#N` (stereo unspecified), the result was inactive.

A short description of a further experiment: Cellular Toxicity (caspase-3) BJ (AID 658). The following applies: BJ fibroblasts, luminescence, normalized: DMSO 0%, staurosporine 100%; series mostly up to 91.7 µM. A digest of the protocol: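 Plated BJ cells (1000/well) rested 5 hr, received compound for 16 hr at 37 °C, then Caspase-Glo 3/7 reagent for 1 hr at room temperature before luminescence reading.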
`Oc1cccc(Cl)c1Cl`: the molecule was called inactive.

As for `CCC/C=N/O`, the result was inactive.

As to `Nc1cccc2ccccc12`, the result was inactive.

In the case of `Cc1cnc[nH]1`, the outcome was inactive.

Regarding `CN(C)N=O`, the result was inactive.

Regarding `COc1c(C(C)(C)C)cc([N+](=O)[O-])c(C)c1[N+](=O)[O-]`, the molecule was classed as inactive.

As to `ClCCOCOCCCl`, the molecule was called inactive.

Consider `CC12CC1(C)C(=O)N(c1cc(Cl)cc(Cl)c1)C2=O` (stereo unspecified), for which the molecule was called inactive.

`CC(C)(Cl)[N+](=O)[O-]`: the result was inactive.

In the case of `Cl/C=C/Cl`, the result was inactive.

On to `CCCCOCC1CO1` (stereo unspecified), for which the outcome was inactive.

In the case of `O=C(O)c1cccc(Cl)c1`, the result was inactive.

In the case of `C1CC2OC2CC1C1CO1` (stereo unspecified), the outcome was inactive.

For the molecule `Brc1cccc(-c2ccccc2)c1`, the molecule was called inactive.

In the case of `ClCCOCCCl`, the molecule was classed as inactive.

As to `CCNCC`, the call was inactive.

`CC(C)C#N`: the outcome was inactive.

For the molecule `Cl/C=C\Cl`, the result was inactive.

`c1ccc2c(c1)CCNC2`: the molecule was classed as inactive.

Regarding `CCBr`, the molecule was classed as inactive.

Take `O=[N+]([O-])c1ccc(Cl)c(Cl)c1Cl`: the molecule was called inactive.

Consider `N#CCCC#N`, for which the call was inactive.

`Cc1ccccc1[N+](=O)[O-]`: the molecule was called inactive.

Regarding `OCCBr`, the result was inactive.

For `C=CC(=O)OCCN(C)C`, the molecule was classed as inactive.

On to `N#CCCCCC#N`, for which the result was inactive.

As for `CN=C=O`, the molecule was classed as inactive.

`c1ccc(C2CO2)cc1` (stereo unspecified): the molecule was called inactive.

As to `CCCCCC[N+](=O)[O-]`, the molecule was called inactive.

With `OCC(Cl)CCl` (stereo unspecified), the molecule was classed as inactive.

Consider `COc1ccc(C=O)cc1`, for which the molecule was classed as inactive.

Consider `Nc1ccc(Cl)c(Cl)c1`, for which the outcome was inactive.

In the case of `CC(=O)[O-].CC(=O)[O-].CC(=O)[O-].[Cr+3]`, the outcome was inactive.

With `CC(=O)CCC(C)=O`, the call was inactive.

For `C=CC(=O)OCC(CC)CCCC` (stereo unspecified), the molecule was called inactive.

Turning to `CC(C#N)CCC#N` (stereo unspecified), the molecule was classed as inactive.

The next experiment can be described thus: Cellular Toxicity (caspase-3) MRC-5 (AID 659).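 Also: cells exposed to compound for 16 h at 37 °C.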 As to conditions: MRC-5 cells, luminescence, normalized: DMSO 0%, 10 µM staurosporine 100%; series mostly up to 91.7 µM. Summed up:
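Apoptosis readout in MRC-5 cells: luciferase light generated after caspase 3/7 cleaves a peptide-aminoluciferin substrate, measured post 16 hr compound incubation at 37 °C.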
For `Oc1cccc(Cl)c1Cl`, the molecule was called inactive.

As to `CCC/C=N/O`, the molecule was called inactive.

Take `Nc1cccc2ccccc12`: the molecule was classed as inactive.

As to `Cc1cnc[nH]1`, the call was inactive.

Turning to `CN(C)N=O`, the molecule was called inactive.

On to `COc1c(C(C)(C)C)cc([N+](=O)[O-])c(C)c1[N+](=O)[O-]`, for which the call was inactive.

For `C=C(Cl)CCl`, the molecule was classed as inactive.

Take `ClCCOCOCCCl`: the outcome was inactive.

Take `CC12CC1(C)C(=O)N(c1cc(Cl)cc(Cl)c1)C2=O` (stereo unspecified): the call was inactive.

Take `CC(C)(Cl)[N+](=O)[O-]`: the outcome was inactive.

With `Cl/C=C/Cl`, the molecule was classed as inactive.

For the molecule `CCCCOCC1CO1` (stereo unspecified), the result was inactive.

`O=C(O)c1cccc(Cl)c1`: the outcome was inactive.

Take `C1CC2OC2CC1C1CO1` (stereo unspecified): the call was inactive.

For `Brc1cccc(-c2ccccc2)c1`, the molecule was called inactive.

In the case of `Oc1c(Cl)cccc1Cl`, the call was inactive.

Regarding `ClCCOCCCl`, the outcome was inactive.

Take `CCNCC`: the call was inactive.

With `CC(C)C#N`, the result was inactive.

Consider `Cl/C=C\Cl`, for which the outcome was inactive.

`c1ccc2c(c1)CCNC2`: the molecule was called inactive.

On to `CCBr`, for which the call was inactive.

Turning to `O=[N+]([O-])c1ccc(Cl)c(Cl)c1Cl`, the molecule was called inactive.

As for `N#CCCC#N`, the molecule was classed as inactive.

For `Cc1ccccc1[N+](=O)[O-]`, the outcome was inactive.

In the case of `OCCBr`, the result was inactive.

With `C=CC(=O)OCCN(C)C`, the outcome was inactive.

`CC(C)(C)C(O)(CCc1ccc(Cl)cc1)Cn1cncn1` (stereo unspecified): the molecule was classed as inactive.

For the molecule `N#CCCCCC#N`, the molecule was classed as inactive.

For `CN=C=O`, the molecule was called inactive.

On to `c1ccc(C2CO2)cc1` (stereo unspecified), for which the molecule was called inactive.

Take `CCCCCC[N+](=O)[O-]`: the outcome was inactive.

As to `OCC(Cl)CCl` (stereo unspecified), the outcome was inactive.

On to `COc1ccc(C=O)cc1`, for which the call was inactive.

As to `Nc1ccc(Cl)c(Cl)c1`, the outcome was inactive.

Consider `CC(=O)[O-].CC(=O)[O-].CC(=O)[O-].[Cr+3]`, for which the outcome was inactive.

In the case of `CC(=O)CCC(C)=O`, the molecule was classed as inactive.

As to `C=CC(=O)OCC(CC)CCCC` (stereo unspecified), the call was inactive.

Regarding `CC(C#N)CCC#N` (stereo unspecified), the call was inactive.
